According to PubChem BioAssay (Tox21):
Values joined by “and” are separate entries in the source; they are usually repeats but may differ in a detail not shown here. Identical values can stand only once. Active and inactive are the calls of the source. Unless noted, calls follow the shape of the dose curve; as a rule, active = well fitted curve in the direction sought with a large enough effect in the repeat runs; inconclusive = weak or mixed curves; inactive = no such curve, though single readings can be large; an effect the other way counts as inactive or inconclusive.

Experiments:
[1] = qHTS assay for small molecule agonists of the p53 signaling pathway (AID 651631; calls by dose curve; also: nearly all actives have a fitted effect of over 15% in size; also: potency is read from the fitted curve at half-maximal effect)
Procedure, shortened: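 Stably transfected HCT-116 cells (beta-lactamase behind p53 response elements) get compounds after a 5 h settling period; 16 h later at 37 °C, FRET substrate is loaded and fluorescence read after 2 h.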

[2] = qHTS assay for small molecules that induce genotoxicity in human embryonic kidney cells expressing luciferase-tagged ATAD5 (AID 651632); also: nearly all actives have a fitted effect of over 15% in size; also: potency is read from the fitted curve at half-maximal effect
Procedure, shortened: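 Reporter cells (HEK293T) express luciferase-tagged ATAD5, a protein that accumulates after DNA damage. Treat 16 hr at 37C/5% CO2, add Amplite, wait 30 min at RT, and read luminescence.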

[3] = qHTS assay for small molecule agonists of the p53 signaling pathway - cell viability (AID 651633; calls by dose curve; also: nearly all actives have a fitted effect of over 30% in size; also: potency is read from the fitted curve at half-maximal effect)
Procedure, shortened: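 p53RE-bla cells were treated with compound for 16 hours at 37 C. Cytotoxicity was then measured as CellTiter-Glo luminescence after 30 min at room temperature.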

[4] = qHTS assay for small molecules that induce genotoxicity in human embryonic kidney cells expressing luciferase-tagged ATAD5 - cell viability (AID 651634; calls by dose curve; also: nearly all actives have a fitted effect of over 25% in size; also: potency is read from the fitted curve at half-maximal effect)
Procedure, shortened: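 Seeding of 2,000 HEK293T ATAD5-luciferase cells per well preceded pin-tool compound transfer. Plates sat 15.5 hr at 37C under 5% CO2, then fluorescence was read after 30 min with CellTiter-Fluor.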

[5] = qHTS assay for small molecule disruptors of the mitochondrial membrane potential - cell viability (AID 720634; calls by dose curve;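 also: human HepG2 liver cancer cells; series mostly up to about 83 µM; nearly all actives have a fitted effect of over 20% in size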)
Procedure, shortened: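 Measuring cytotoxicity alongside mitochondrial potential, the screen quantified ATP by luminescence in HepG2 cells after 1 hr compound incubation and a 30 min room-temperature CellTiter-Glo step.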

[6] = qHTS assay for small molecule disruptors of the mitochondrial membrane potential (AID 720635); also: potency is read from the fitted curve at half-maximal effect
Procedure, shortened: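 HepG2 cells exposed to compound 1 hr at 37C, then Mito-MPS dye 30 min. Ratio read of aggregate (540/590 nm) versus monomer (490/535 nm) fluorescence.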

[7] = qHTS assay to test for compound auto fluorescence at 590 nm (red) in HepG2 cells (AID 720674)
Procedure, shortened: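 Seeding: 2,000 HepG2 cells/well, MEM/10% FBS, overnight 37 C. Dosing: compound vs DMSO. Incubation: 1 hr, 37 C, 5% CO2. Read: fluorescence 540 ex/590 em, Rose Bengal sodium as red reference.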

[8] = qHTS assay to test for compound auto fluorescence at 535 nm (green) in HepG2 cells (AID 720675)
[9] = qHTS assay to test for compound auto fluorescence at 460 nm (blue) in HEK293 cells (AID 720678); also: potency is read from the fitted curve at half-maximal effect
Procedure, shortened: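 Measured: blue fluorescence (Ex 405/Em 460 nm) of compound-treated HEK293 cells, incubated overnight at 37C with 5% CO2 and scaled to triamterene equivalents.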

[10] = qHTS assay to test for compound auto fluorescence at 535 nm (green) in HEK293 cells (AID 720680)
[11] = qHTS assay to test for compound auto fluorescence at 460 nm (blue) in HEK293 cell free culture (AID 720681); also: potency is read from the fitted curve at half-maximal effect
Procedure, shortened: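 Compounds were added to cell-free DMEM with 10% FBS and fluorescence read directly. The blue channel used 405 nm excitation and 460 nm emission, with triamterene as the reference fluorophore.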

[12] = qHTS assay to test for compound auto fluorescence at 535 nm (green) in HEK293 cell free culture (AID 720682)
Procedure, shortened: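 Using fluorescein as calibrant, autofluorescence was quantified at 485/535 nm in cell-free DMEM containing 10% FBS after pintool addition of compound or vehicle.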

[13] = qHTS assay to test for compound auto fluorescence at 590 nm (red) in HEK293 cell free culture (AID 720683)
Procedure, shortened: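 Cell-free wells of DMEM with 10% FBS received compound, and intrinsic fluorescence was read at excitation/emission 540/590 nm. Values expressed as equivalence to Rose Bengal sodium.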

[14] = qHTS assay to test for compound auto fluorescence at 535 nm (green) in HepG2 cell free culture (AID 720686)
[15] = qHTS assay to test for compound auto fluorescence at 460 nm (blue) in HepG2 cells (AID 720687); also: potency is read from the fitted curve at half-maximal effect
Procedure, shortened: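 HepG2 cells in MEM with 10% FBS, attached overnight at 37 C, were exposed to compound or DMSO for 1 hr at 37 C, 5% CO2. Blue fluorescence was read at 405/460 nm, with triamterene as reference fluorophore.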

[16] = qHTS assay to test for compound auto fluorescence at 590 nm (red) in HEK293 cells (AID 720679)
Procedure, shortened: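 Using HEK293 cells at 2,000 per well, the screen added 23 nL of each compound after cell attachment and incubated overnight (37C, 5% CO2). The plate reader then captured red-label fluorescence, Ex/Em 540/590nm.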

[17] = qHTS assay to test for compound auto fluorescence at 590 nm (red) in HepG2 cell free culture (AID 720684)
Procedure, shortened: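 Compound was pinned into wells holding MEM with 10% FBS and no cells, and red fluorescence was read at Ex/Em 540/590 nm. Signal is expressed as auto fluorescence equivalency relative to Rose Bengal sodium.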

[18] = qHTS assay to test for compound auto fluorescence at 460 nm (blue) in HepG2 cell free culture (AID 720685)
Procedure, shortened: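 Compound (23 nL) or DMSO pinned into cell-free MEM with 10% FBS; blue fluorescence read at 405/460 nm excitation/emission, expressed as auto-fluorescence equivalency to triamterene.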

[19] = target: Glucocorticoid receptor (Homo sapiens) (UniProt P04150); assay: qHTS assay to identify small molecule agonists of the glucocorticoid receptor (GR) signaling pathway (AID 720691; active = well fitted activation curve with a large enough effect in the signal ratio in the repeat runs, not every such curve was filed as active; inconclusive = weak or mixed curves, or effect the other way; inactive = no such curve, though single readings can be large or run the other way; the % refers to the signal ratio; also: potency is read from the fitted curve at half-maximal effect)
Procedure, shortened: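 Reporter read-out: fluorescence intensity following 2 h room-temperature LiveBLAzer B/G FRET substrate loading. Prior step: GR-bla HeLa cells held 4 h, then treated 18 h at 37 C.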

[20] = target: Glucocorticoid receptor (Homo sapiens) (UniProt P04150); assay: qHTS assay to identify small molecule antagonists of the glucocorticoid receptor (GR) signaling pathway (AID 720692; active = well fitted inhibition curve with a large enough effect in the signal ratio in the repeat runs, not every such curve was filed as active; inconclusive = weak or mixed curves, or effect the other way; inactive = no such curve, though single readings can be large or run the other way; the % refers to the signal ratio)
Procedure, shortened: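 Dexamethasone (5 nM final) stimulated a stably integrated GRE-beta-lactamase reporter in HeLa cells during 18 h co-incubation with compounds; signal was quantified as fluorescence intensity of B/G FRET substrate after 2 h.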

Measured: Potency
Tags tell the direction and shape of the fitted curve or compound fluorescence and quenching.

Glucocorticoid receptor (Homo sapiens), sequence (P04150 whole entry, looked up): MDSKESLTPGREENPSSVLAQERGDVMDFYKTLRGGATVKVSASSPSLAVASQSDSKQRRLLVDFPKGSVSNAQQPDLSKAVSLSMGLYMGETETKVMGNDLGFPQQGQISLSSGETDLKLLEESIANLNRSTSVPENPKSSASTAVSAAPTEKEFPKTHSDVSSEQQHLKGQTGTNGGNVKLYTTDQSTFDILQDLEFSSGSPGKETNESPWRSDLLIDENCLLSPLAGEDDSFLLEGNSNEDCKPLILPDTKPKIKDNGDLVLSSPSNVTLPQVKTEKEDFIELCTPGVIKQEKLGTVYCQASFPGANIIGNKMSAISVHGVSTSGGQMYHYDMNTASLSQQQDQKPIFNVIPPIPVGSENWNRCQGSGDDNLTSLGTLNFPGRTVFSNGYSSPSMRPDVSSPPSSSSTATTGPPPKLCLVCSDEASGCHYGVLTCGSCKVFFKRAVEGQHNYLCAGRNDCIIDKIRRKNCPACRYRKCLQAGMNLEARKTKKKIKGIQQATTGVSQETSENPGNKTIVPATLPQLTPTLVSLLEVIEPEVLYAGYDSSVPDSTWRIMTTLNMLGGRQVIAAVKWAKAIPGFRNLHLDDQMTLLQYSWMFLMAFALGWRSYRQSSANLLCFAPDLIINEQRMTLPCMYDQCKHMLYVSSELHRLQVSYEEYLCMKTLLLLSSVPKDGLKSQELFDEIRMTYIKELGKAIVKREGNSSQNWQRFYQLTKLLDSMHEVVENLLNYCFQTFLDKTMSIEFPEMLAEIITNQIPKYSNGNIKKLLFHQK

Cc1cc(=O)oc2cc(O)ccc12
active: [1] 61.1 µM and 48.6 µM | [9] 11.2 µM [fluorescent] and 39.8 µM [fluorescent] and 35.5 µM [fluorescent] | [11] 10 µM and 39.8 µM and 35.5 µM | [15] 10 µM [fluorescent] and 39.8 µM [fluorescent]
not listed: [16] | [17] | [18] | [19] | [20]
inactive: all other assays above

CN(N=O)C(=O)N[C@@H]1[C@@H](O)[C@H](O)[C@@H](CO)O[C@@H]1O
inactive: all assays above

NC(CO)(CO)CO
not listed: [17]
inactive: all other assays above

CCOc1ccc(NC(C)=O)cc1
not listed: [16] | [17] | [18]
inactive: all other assays above

O=C(O)c1ccccc1
not listed: [18] | [19] | [20]
inactive: all other assays above

CCCCCCCC(=O)OCC(COC(=O)CCCCCCC)OC(=O)CCCCCCC
not listed: [16] | [17]
inactive: all other assays above

CN(C)CCOC(C)(c1ccccc1)c1ccccn1 (stereo not drawn)
not listed: [6] | [17] | [19] | [20]
inactive: all other assays above

CC12CCC(CC1)C(C)(C)O2
not listed: [17]
inactive: all other assays above

Cc1ncc([N+](=O)[O-])n1C
inactive: all assays above

O=c1[nH]cc(F)c(=O)[nH]1
active: [1] 4.22 µM and 3.57 µM and 1.57 µM | [2] 7.5 µM and 10.1 µM | [3] 1.06 µM and 991 nM
not listed: [18]
inactive: all other assays above

CN(C)C(=O)Nc1ccc(Cl)c(Cl)c1
active: [6] 29.8 µM
not listed: [17] | [18]
inactive: all other assays above

CCCc1cc(=O)[nH]c(=S)[nH]1
not listed: [17] | [18] | [19] | [20]
inactive: all other assays above

CCOC(N)=O
not listed: [19] | [20]
inactive: all other assays above

NS(=O)(=O)c1cc2c(cc1Cl)NCNS2(=O)=O
not listed: [16] | [18]
inactive: all other assays above

C[C@](N)(Cc1ccc(O)c(O)c1)C(=O)O
not listed: [6] | [18] | [19] | [20]
inactive: all other assays above

Cc1ncc([N+](=O)[O-])n1CCO
not listed: [19] | [20]
inactive: all other assays above

CC1(C)O[C@@H]2C[C@H]3[C@@H]4CCC5=CC(=O)C=C[C@]5(C)[C@@]4(F)[C@@H](O)C[C@]3(C)[C@]2(C(=O)CO)O1
active: [19] 3 nM [inconclusive] and 349 nM [inconclusive] and 1.4 nM
not listed: [20]
inactive: all other assays above

OC[C@H]1O[C@H](O[C@]2(CCl)O[C@H](CCl)[C@@H](O)[C@@H]2O)[C@H](O)[C@@H](O)[C@H]1Cl
not listed: [16] | [17] | [18]
inactive: all other assays above

NC(=O)c1cccnc1
not listed: [16]
inactive: all other assays above

CCCCC1(COC(=O)CCC(=O)O)C(=O)N(c2ccccc2)N(c2ccccc2)C1=O
not listed: [16] | [19] | [20]
inactive: all other assays above

CCCCNC(=O)NS(=O)(=O)c1ccc(C)cc1
not listed: [16] | [18]
inactive: all other assays above

O=C(O)CC(O)C(=O)O (stereo not drawn)
not listed: [17] | [19] | [20]
inactive: all other assays above

CS(=O)(=O)OCCCCOS(C)(=O)=O
not listed: [16] | [18] | [19] | [20]
inactive: all other assays above

Cc1c(C(=O)O)c(O)cc2c1C(=O)c1c(O)c([C@@H]3O[C@H](CO)[C@@H](O)[C@H](O)[C@H]3O)c(O)c(O)c1C2=O
active: [4] 11.9 µM and 37.6 µM and 54.5 µM
not listed: [17]
inactive: all other assays above

NS(=O)(=O)O
not listed: [16] | [17]
inactive: all other assays above

CCc1nc(N)nc(N)c1-c1ccc(Cl)cc1
active: [1] 8.41 µM | [3] 10.6 µM and 12.4 µM
inactive: all other assays above

CC(=O)C(=O)O
not listed: [17] | [19] | [20]
inactive: all other assays above

COc1ccc(C(Cl)=C(c2ccc(OC)cc2)c2ccc(OC)cc2)cc1
active: [6] 13.6 µM and 21.7 µM
not listed: [16] | [17] | [18] | [20]
inactive: all other assays above

C=CCc1ccc(O)c(OC)c1
not listed: [6] | [16] | [19] | [20]
inactive: all other assays above
